Reference: ChEMBL document CHEMBL4513216, “Probing the Open Global Health Chemical Diversity Library for Multistage-Active Starting Points for Next-Generation Antimalarials” (ACS Infect Dis, 2020)
Screen size: about 69,000 compounds; about 8,600 (12%) showed an effect of 50% or more. Shown is part of a subset that was picked to be rich in strong results.

system: Plasmodium berghei; test: Screen against P. berghei liver stage (PbLuc), transformed with Luciferase, at 10uM; type: functional, HepG2; conditions: tested at 10 uM

| SMILES | INHIBITION [%] |
| --- | --- |
| CCOCC(=O)NC1(c2cccc(Cl)c2)CC1 | 57.3 |
| CCc1nccn1C1CCCN(C(=O)c2ccnc(N(C)C)c2)C1 (stereo not drawn) | 65.85 |
| Cc1ccccc1-c1noc(CN2CCc3cncnc3C2)n1 | 8.195 |
| O=C(CN1CC(n2cccn2)C1)NCCCc1ccccc1 | 54.4 |
| Cc1cccc(NC(=O)Cn2nc3ccccn3c2=O)c1C | -7.35 |
| Cc1ccc(N2CCCC(c3[nH]ncc3Cc3ccccc3)C2)nn1 (stereo not drawn) | 47.2 |
| O=C(NCc1cn2c(n1)SCC2)c1ccc(CN2CCCCC2)cc1 | 29.2 |
| CC(C)c1nn(C)c(N(C)C)c1CNCc1ccnc(N(C)C)c1 | -10.8 |
| COc1ncc(CN2CCOC(Cc3cccc4ccccc34)C2)cn1 (stereo not drawn) | -31.8 |
| CCc1nc(CNC(C)(CO)C2CCCCC2)no1 (stereo not drawn) | 37.4 |
| CCN1CCC(NC(=O)CNC(C)Cn2cccn2)CC1 (stereo not drawn) | 88.6 |
| Nc1nc2nc(C3CCCN(C(=O)c4cnccn4)C3)ccc2s1 (stereo not drawn) | 26.8 |
| CCN(c1ccsc1C(=O)N1CCSCC1)S(=O)(=O)c1ccccc1 | -27.5 |
| CC(c1ccc(Br)cc1)N1CCCN(C(N)=O)CC1 (stereo not drawn) | 12.3 |
| O=C(c1cccnc1)N1CCC2(CC1)COC(COc1ccccn1)C2 (stereo not drawn) | -2.25 |
| Fc1cccc(CN2C[C@@H]3COC[C@]3(COCc3ccncc3)C2)c1 | 49.7 |
| CCn1cc2[nH]c(OC)c(CNC(=O)CCC3CCCC3)cc-2c1=O | 34.4 |
| COc1ccc(F)cc1NC(=O)NCC1(CN2CCOCC2)CC1 | 28.15 |
| O=C(c1cc2ccccc2[nH]1)N1CCC(Nc2cccnn2)CC1 | 31.2 |
| O=S(=O)(c1cncc(F)c1)N1CCC2(CCCCC2)C1 | 19.3 |
| CCn1ncc2c(C(F)(F)F)cc(-c3cnn(C)c3)nc21 | 19.55 |
| CN1CCCC(CNS(=O)(=O)N2CCc3ccccc3C2)C1 (stereo not drawn) | 57.8 |
| O=C(C(CNCc1ccccn1)c1ccccc1)N1CCOCC1 (stereo not drawn) | -5.32 |
| CC(=O)NCC(=O)N1CCN(Cc2ccncc2)c2ncccc2C1 | 76.5 |
| O=C(C1CCCN(Cc2cccnc2)C1)N1CCc2sccc2C1 (stereo not drawn) | 55.5 |
| O=C(c1cnccn1)N1CCCC(C2=Nc3ccccc3S(=O)(=O)N2)C1 (stereo not drawn) | 16.705 |
| c1csc(CN2CCO[C@H]3[C@H](OCC4CCCC4)CC[C@@H]32)n1 | 41.2 |
| O=S(=O)(NC[C@]12COC[C@H]1CN(CCc1ccccc1)C2)C1CC1 | 24.9 |
